The results in this text go back to the supplement of paper PMC8728848.

Common to all, as to test: glycan array binding signal (z-score within array); higher = stronger binding
Holding throughout (details): glycan notation: IUPAC condensed, linker removed

For assay [1], the target named is Neu5Ac9Ac(a2-6)Gal(b1-4)GlcNAc. The method in brief:
(§1)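 From the Consortium for Functional Glycomics database, 3228 arrays were curated, keeping only those whose protein sequence was available. Binding is given as a within-array Z-score averaged across arrays sharing a protein sequence and across linkers. Negative Z-scores can be read as non-binding.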

The target in assay [2] is Neu5Gc(a2-6)Gal(b1-4)GlcNAc. The method in brief: as §1
Assay [3] has as its target Fuc(a1-2)Gal(b1-3)GalNAc(b1-3)Gal. The gist of the method: as §1
Assay [4] addresses Fuc(a1-2)Gal(b1-3)GlcNAc(b1-2)Man(a1-3)[Fuc(a1-2)Gal(b1-3)GlcNAc(b1-2)Man(a1-6)]Man(b1-4)GlcNAc(b1-4)GlcNAc. The method in brief:
as §1

Assay [5] concerns the target Fuc(a1-2)Gal(b1-4)GlcNAc(b1-3)[Fuc(a1-2)Gal(b1-4)GlcNAc(b1-6)]GalNAc. The method in brief:
as §1

The target in assay [6] is Fuc(a1-2)Gal3S(b1-4)GlcNAc. The gist of the method:
as §1

The target of assay [7] is Fuc(a1-2)[Gal(a1-3)]Gal(b1-4)Glc. The gist of the method: as §1
The target in assay [8] is Fuc(a1-2)[Gal(a1-3)]Gal(b1-4)GlcNAc(b1-2)Man(a1-3)[Fuc(a1-2)[Gal(a1-3)]Gal(b1-4)GlcNAc(b1-2)Man(a1-6)]Man(b1-4)GlcNAc(b1-4)GlcNAc. The method in brief: as §1
The target in assay [9] is Fuc(a1-3)[Gal(b1-4)]GlcNAc(b1-4)Gal(b1-4)[Fuc(a1-3)]GlcNAc(b1-4)Gal(b1-4)[Fuc(a1-3)]GlcNAc. The method in brief: as §1
For assay [10], the target named is Fuc(a1-3)[Gal3S(b1-4)]GlcNAc6S. The gist of the method: as §1
For assay [11], the target named is Fuc(a1-3)[GalNAc(b1-4)]GlcNAc. The gist of the method:
as §1

Assay [12] deals with Gal(a1-3)Fuc(a1-2)Gal(b1-4)GlcNAc(b1-3)[Gal(a1-3)Fuc(a1-2)Gal(b1-4)GlcNAc(b1-6)]GalNAc. The method in brief: as §1
The target of assay [13] is Gal(a1-3)[Gal(a1-4)]Gal(b1-4)GlcNAc. The gist of the method: as §1
Assay [14] deals with Gal(b1-3)GalNAc(a1-3)[Fuc(a1-2)]Gal(b1-4)Glc. The gist of the method: as §1
The target of assay [15] is Gal(b1-3)[Fuc(a1-4)]GlcNAc(b1-3)Gal(b1-3)[Fuc(a1-4)]GlcNAc. The gist of the method:
as §1

The target in assay [16] is Gal(b1-4)GalNAc(b1-3)[Fuc(a1-2)]Gal(b1-4)GlcNAc. The gist of the method: as §1
Assay [17] concerns the target Gal(b1-4)GlcNAc(b1-2)Man(a1-3)[Gal(b1-4)GlcNAc(b1-2)Man(a1-6)]Man(b1-4)GlcNAc(b1-4)GlcNAc. The method in brief:
as §1

Assay [18] deals with Gal(b1-4)GlcNAc(b1-2)Man(a1-3)[Gal(b1-4)GlcNAc(b1-2)Man(a1-6)][GlcNAc(b1-4)]Man(b1-4)GlcNAc(b1-4)[Fuc(a1-6)]GlcNAc. The method in brief: as §1
The target in assay [19] is Gal(b1-4)GlcNAc(b1-2)[Gal(b1-4)GlcNAc(b1-6)]Man(a1-6)[GlcNAc(b1-4)][Gal(b1-4)GlcNAc(b1-2)[Gal(b1-4)GlcNAc(b1-4)]Man(a1-3)]Man(b1-4)GlcNAc(b1-4)[Fuc(a1-6)]GlcNAc. The method in brief: as §1
Assay [20] deals with Gal(b1-4)GlcNAc(b1-3)Gal(b1-3)GlcNAc. The method in brief:
as §1

Assay [21] concerns the target Gal(b1-4)GlcNAc(b1-3)Gal(b1-4)Glc. The method in brief: as §1
Assay [22] has as its target Gal3S(b1-4)Glc. The method in brief: as §1
Assay [23] deals with Gal3S(b1-4)[Fuc(a1-3)]Glc6S. The gist of the method: as §1
The target of assay [24] is Gal4S6S(b1-4)GlcNAc. The method in brief:
as §1

Assay [25] deals with Gal6S(b1-4)Glc6S. The method in brief: as §1
The target in assay [26] is GalNAc(b1-3)GlcNAc. The method in brief: as §1
The target in assay [27] is GalNAc(b1-4)GlcNAc. The method in brief: as §1
Assay [28] deals with GalNAc(b1-4)GlcNAc(b1-3)GalNAc(b1-4)GlcNAc. The gist of the method: as §1
In assay [29] the target is GalNAc6S(b1-4)GlcNAc. The gist of the method: as §1
Assay [30] has as its target Glc(a1-4)Glc(a1-4)Glc(a1-4)Glc. The gist of the method:
as §1

The target of assay [31] is GlcNAc(a1-4)Gal(b1-4)GlcNAc. The gist of the method:
as §1

Assay [32] has as its target GlcNAc(a1-4)Gal(b1-4)GlcNAc(b1-3)Gal(b1-4)GlcNAc. The method in brief:
as §1

Assay [33] has as its target GlcNAc(b1-2)Man(a1-3)[GlcNAc(b1-2)Man(a1-6)]Man(b1-4)GlcNAc(b1-4)GlcNAc. The gist of the method: as §1
The target of assay [34] is GlcNAc(b1-3)Gal(b1-4)GlcNAc(b1-3)Gal(b1-4)GlcNAc(b1-3)Gal(b1-4)GlcNAc(b1-3)Gal(b1-4)GlcNAc(b1-2)Man(a1-3)[GlcNAc(b1-3)Gal(b1-4)GlcNAc(b1-3)Gal(b1-4)GlcNAc(b1-3)Gal(b1-4)GlcNAc(b1-3)Gal(b1-4)GlcNAc(b1-2)Man(a1-6)]Man(b1-4)GlcNAc(b1-4)[Fuc(a1-6)]GlcNAc. The gist of the method:
as §1

For assay [35], the target named is GlcNAc(b1-3)Gal(b1-4)GlcNAc(b1-3)[GlcNAc(b1-3)Gal(b1-4)GlcNAc(b1-3)]GalNAc. The method in brief: as §1
The target of assay [36] is GlcNAc(b1-3)[GlcNAc(b1-6)]GalNAc. The gist of the method:
as §1

The target of assay [37] is Neu5Ac(a2-3)Gal(b1-3)[Fuc(a1-4)]GlcNAc(b1-3)Gal(b1-3)[Fuc(a1-4)]GlcNAc. The method in brief: as §1
The target of assay [38] is Neu5Ac(a2-3)Gal(b1-3)[Neu5Ac(a2-6)]GlcNAc(b1-3)[Fuc(a1-3)[Gal(b1-4)]GlcNAc(b1-6)]Gal(b1-4)Glc. The gist of the method:
as §1

Assay [39] deals with Neu5Ac(a2-3)Gal(b1-4)Glc. The method in brief:
as §1

The target of assay [40] is Neu5Ac(a2-3)Gal(b1-4)[Fuc(a1-3)]GlcNAc(b1-2)Man. The method in brief: as §1
In assay [41] the target is Neu5Ac(a2-3)Gal(b1-4)[Fuc(a1-3)]GlcNAc(b1-6)[Neu5Ac(a2-3)Gal(b1-3)]GalNAc. The gist of the method:
as §1

In assay [42] the target is Neu5Ac(a2-6)Gal(b1-4)GlcNAc(b1-2)Man(a1-3)[Gal(b1-4)GlcNAc(b1-2)Man(a1-6)]Man(b1-4)GlcNAc(b1-4)GlcNAc. The method in brief:
as §1

The target of assay [43] is Neu5Ac(a2-6)GalNAc(b1-4)GlcNAc6S. The method in brief:
as §1

This excerpt belongs to a sample that is enriched for the strongest signals.

B1: PpFlo1 (Pichia pastoris) (protein)
chain: MGSSHHHHHHSSGLVPRGSHMQESGDGDISDSAYACDIDATRYDGFNATIYEFQPGDGRLTRDPVFMSTGYLNRTQLHSITGVTDPGFSIYTPGVPTTTLYGIPNVNWENLLLELKGYFRAEVSGDYGLSLRNIDDSAILFFGKETAFQCCNENSISNEASTDYSLFTIFRQEGDETTNLDSFTYTQYLEAGKYYPVRTFFVNIERHAVFNFTMTLPDGTELTDFHNYIYQFGALDEEQCQA
As to B1, the “glycan array binding signal (z-score)” value in [1] was -0.44; in [2], 0.

B2: Blon2355mut (Bifidobacterium longum) (protein)
chain: MVQEPTLEWHVIPEPTNVEPLVGTCSLPLSGTVVEQRGADDAEAVFARQLVDDIKRVCGGRWQVASGEVQREVTLRTSPSLDDWSYVLEVSPDGVVITGSGFEGVRDGVQTLRQIIRQIGLTIPCMVIRDRPAFSTRGYYLDVTRGRVPSMAWLKSWVDRLCFYKYNQFQLYIEHTFQFNGLSEVWRGADPLTSSDILELDSYCAARGIELVPSVSTFGHHYTALRTRQLRDLGEFPEDADRPFSLIERMTHHTLNITDERSYEFSTSLIDELMPLFRSRKFNICANETFDLGKGRSKQESAKRGVGAMYADFVERLCRHVDDRGHDVMVWADVALEHPEIIDTLPKNITWLNWQYEPNVDDGTTAALADAGATQMVCPAVWCWNALIPRIDDAWNNITRMARHGRAHDVSGMLVTDWGDFGHVNDPRMSVPGMIFGAQQSWNPDAELSEVDMLSRISTIEYGDHTGSVVGALRGASAKGGFSWSDLVTYLELDDGRGGCNTEIVRVMGCLEAYRNDLPQSGQARLADARVSMLRTLRDSILAGRELNGKLDDAAKDITQLLRVAGDPSSAAVWSLAIDGQRLLNRVGLALLAAHGVVRQDEAGIDAAKLADELECWTEQYSRLWHEVSRQSELARIQHVVWRAADVLRSI
For the molecule B2, the “glycan array binding signal (z-score)” value in assay [3] is 4.04; in assay [4] it was 2.69; in assay [5], -0.88; in assay [6], -0.915; in [7] it was -0.428; in [8] it was -0.395. For the same molecule, the “glycan array binding signal (z-score)” value in [9] is -0.166; in assay [10], 0.088; in [11] it was 3.72; in [12], -1.04; in [13], 3.31; in assay [14], -1.53. Further, the “glycan array binding signal (z-score)” value was -1.02 in assay [15]; 0.202 in assay [16]; -0.374 in assay [17]; -0.951 in assay [18]; -0.768 in [19]; -1.26 in assay [20]. The “glycan array binding signal (z-score)” value worked out at 1.06 in [21]; 2.74 in [22]; 3.52 in assay [23]; 0.175 in [24]; 1.48 in assay [25]; 0.179 in assay [26]. Also, the “glycan array binding signal (z-score)” value in assay [27] was 3.04; in assay [28], 0.796; in [29] it was -0.569; in [30] it was 2.06; in [31], -0.637; in assay [32], -0.378. In addition, the “glycan array binding signal (z-score)” value is -0.111 in [33]; 1.1 in assay [34]; 3.84 in assay [35]; -0.847 in assay [36]; -0.494 in assay [37]; 4.03 in assay [38]. Moreover, the “glycan array binding signal (z-score)” value is 3.29 in assay [39]; 1.4 in assay [40]; 1.6 in assay [41]; -0.73 in assay [42]; -0.126 in [43]; 3.4 in [1].
